Data: the supplement of paper PMC10849652
About 8,800 targets were measured; listed, in parts, are those with a hit and a random draw of the rest. About 0.5% of all pairs of compound and target were hits.

What was measured:
Experiment in all cases: log2 fold change, soluble protein after heating vs DMSO (PISA); higher = thermal stabilisation; K562 lysate, 10 uM; active = over 0.2 and 3.5 SD of the protein, either way, in both replicates (recomputed)
erlotinib = compound: C#Cc1cccc(Nc2ncnc3cc(OCCOC)c(OCCOC)cc23)c1 [erlotinib]
How it was run: (§1)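 A 30 min treatment with 10 μM compound was applied to crude K562 extract at 1 mg/mL protein in PBS pH 7.4 with 1 mM MgCl2. Heating for 3 min spanned 48°C-58°C, after which aliquots were pooled, adjusted to 0.5% NP-40 at 4°C and spun at 21,000xg for 90 min. TMTpro 16plex LC-MS/MS of the supernatant, with channel sums equalised, gave values recorded as log-two fold change in thermal stability against solvent controls, from duplicates.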

[1] = compound: C/C(=N\NC(=O)C1=CC(=CC=C1)S(=O)(=O)N2CCOCC2)/C3=C(C=CC(=C3)Cl)O
How it was run: as §1

[2] = compound: C1=CC(=CC=C1C2=NC3=C(N2)C=C(C=C3)C(=O)N)OC4=CC=C(C=C4)Cl
How it was run: as §1

[3] = compound: C1=CC2=C(C=CC(=C2)/C=C\3/C(=O)NC(=NCC4=CC=CS4)S3)N=C1
How it was run: as §1

[4] = compound: C1=CC2=NC=CN=C2C=C1/C=C/3\C(=O)NC(=O)S3
How it was run: as §1

[5] = compound: C1=CC=C(C=C1)C2=NC(=C(N2)C3=CC=NC=C3)C4=CC(=C(C=C4)Cl)O
How it was run: as §1

[6] = compound: C1=CC=C2C(=C1)C3=NNC4=CC=CC(=C43)C2=O
How it was run: as §1

[7] = compound: C1CCN(C1)C(=O)NC2=CC=CC(=C2)NC3=NC=C(C(=N3)NCCC4=CN=CN4)Br
How it was run: as §1

[8] = compound: C1CN(CCC1(CC2=CC=C(C=C2)Cl)N)C3=NC=NC4=C3C=CN4
How it was run: as §1

IRAK-1-4 Inhibitor I = compound: C1COCCN1CCN2C3=CC=CC=C3N=C2NC(=O)C4=CC(=CC=C4)[N+](=O)[O-] [IRAK-1-4 Inhibitor I]
How it was run: as §1

Measured: log2 fold change

RPL27 (UniProt P61353)
inactive: erlotinib 0.002 | [1] -0.02 | [2] -0.04 | [3] -0.033 | [4] 0.011 | [5] 0.011 | [6] 0.03 | [7] 0.052 | [8] -0.014 | IRAK-1-4 Inhibitor I -0.014

S100A11 (UniProt P31949)
Chain of UniProt P31949 (P31949 whole entry, looked up): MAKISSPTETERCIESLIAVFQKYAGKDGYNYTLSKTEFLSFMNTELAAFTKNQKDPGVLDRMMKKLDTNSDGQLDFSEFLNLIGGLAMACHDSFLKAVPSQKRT
inactive: erlotinib 0.02 | [1] 0.034 | [2] 0.02 | [3] -0.008 | [4] -0.028 | [5] -0.009 | [6] -0.055 | [7] 0.071 | [8] 0.074 | IRAK-1-4 Inhibitor I -0.025

RPS4X (UniProt P62701)
inactive: erlotinib -0.016 | [1] 0.014 | [2] -0.012 | [3] -0.012 | [4] -0.018 | [5] -0.002 | [6] -0.005 | [7] 0.017 | [8] 0.004 | IRAK-1-4 Inhibitor I 0.03

REXO4 (UniProt Q9GZR2)
inactive: erlotinib -0.041 | [1] -0.195 | [2] -0.041 | [3] -0.084 | [4] -0.052 | [5] 0.027 | [6] -0.033 | [7] -0.022 | [8] 0.003 | IRAK-1-4 Inhibitor I -0.027

RPS6KB1 (UniProt P23443)
active: [6] 0.322
inactive: erlotinib -0.017 | [1] -0.018 | [2] -0.034 | [3] 0.013 | [4] -0.001 | [5] 0.083 | [7] 0.085 | [8] 0.027 | IRAK-1-4 Inhibitor I 0.028

RFC3 (UniProt P40938)
inactive: erlotinib 0.05 | [1] 0.01 | [2] -0.034 | [3] 0.024 | [4] 0.005 | [5] 0.005 | [6] -0.027 | [7] -0.002 | [8] 0.049 | IRAK-1-4 Inhibitor I 0.028

RABGGTB (UniProt P53611)
inactive: erlotinib 0.01 | [1] 0.026 | [2] -0.015 | [3] 0.021 | [4] 0.04 | [5] -0.023 | [6] -0.093 | [7] -0.029 | [8] 0.003 | IRAK-1-4 Inhibitor I 0.03

RNASEH2B (UniProt Q5TBB1)
inactive: erlotinib -0.01 | [1] 0.006 | [2] -0.024 | [3] 0.019 | [4] -0.011 | [5] 0.009 | [6] 0.024 | [7] -0.01 | [8] -0.041 | IRAK-1-4 Inhibitor I -0.003

RRAGA (UniProt Q7L523)
Chain of UniProt Q7L523 (Q7L523 whole entry, looked up): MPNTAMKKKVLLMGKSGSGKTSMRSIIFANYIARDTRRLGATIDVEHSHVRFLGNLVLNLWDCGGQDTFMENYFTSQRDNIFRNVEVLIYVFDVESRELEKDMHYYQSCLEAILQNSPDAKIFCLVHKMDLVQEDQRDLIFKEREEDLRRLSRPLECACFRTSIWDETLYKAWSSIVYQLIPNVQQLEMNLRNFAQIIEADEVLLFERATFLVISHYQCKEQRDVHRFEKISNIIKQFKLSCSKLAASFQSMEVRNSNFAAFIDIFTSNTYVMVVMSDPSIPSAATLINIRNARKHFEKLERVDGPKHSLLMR
inactive: erlotinib -0.022 | [1] -0.019 | [2] 0.001 | [3] -0.065 | [4] 0.118 | [5] -0.107 | [6] -0.008 | [7] -0.062 | [8] 0.005 | IRAK-1-4 Inhibitor I 0.026

RIPK1 (UniProt Q13546)
inactive: erlotinib -0.026 | [1] -0.01 | [2] -0.017 | [3] -0.022 | [4] -0.015 | [5] 0.008 | [6] 0.08 | [7] 0.031 | [8] -0.057 | IRAK-1-4 Inhibitor I 0

RPL28 (UniProt P46779)
inactive: erlotinib -0.012 | [1] -0.104 | [2] 0.006 | [3] -0.009 | [4] -0.037 | [5] 0.019 | [6] 0.016 | [7] -0.003 | [8] 0 | IRAK-1-4 Inhibitor I -0.02

RBSN (UniProt Q9H1K0)
Chain of UniProt Q9H1K0 (Q9H1K0 whole entry, looked up): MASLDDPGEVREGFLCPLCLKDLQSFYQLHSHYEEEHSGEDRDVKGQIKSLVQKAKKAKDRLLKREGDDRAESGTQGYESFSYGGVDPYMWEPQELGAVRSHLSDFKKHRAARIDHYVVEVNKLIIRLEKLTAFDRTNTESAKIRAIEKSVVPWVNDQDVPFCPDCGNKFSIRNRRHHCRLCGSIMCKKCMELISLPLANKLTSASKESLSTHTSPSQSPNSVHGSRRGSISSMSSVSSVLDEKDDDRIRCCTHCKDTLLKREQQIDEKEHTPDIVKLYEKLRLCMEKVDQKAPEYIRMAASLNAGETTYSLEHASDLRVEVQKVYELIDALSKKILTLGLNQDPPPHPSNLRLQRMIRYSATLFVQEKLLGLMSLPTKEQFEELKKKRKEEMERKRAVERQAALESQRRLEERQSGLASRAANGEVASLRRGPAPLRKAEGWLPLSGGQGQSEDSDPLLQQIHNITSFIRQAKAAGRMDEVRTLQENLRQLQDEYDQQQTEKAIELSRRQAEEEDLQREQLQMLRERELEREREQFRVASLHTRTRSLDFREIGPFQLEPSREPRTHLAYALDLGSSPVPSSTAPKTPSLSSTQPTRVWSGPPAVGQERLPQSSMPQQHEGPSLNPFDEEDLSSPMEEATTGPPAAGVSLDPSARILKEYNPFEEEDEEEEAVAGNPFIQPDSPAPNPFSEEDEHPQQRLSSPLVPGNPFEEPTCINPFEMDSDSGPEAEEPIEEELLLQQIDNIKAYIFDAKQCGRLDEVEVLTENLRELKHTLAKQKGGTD
inactive: erlotinib -0.067 | [1] -0.215 | [2] 0.004 | [3] -0.014 | [4] -0.004 | [5] 0.005 | [6] 0.043 | [7] 0.015 | [8] 0.063 | IRAK-1-4 Inhibitor I 0.025

RRM1 (UniProt P23921)
inactive: erlotinib 0.018 | [1] -0.019 | [2] 0.007 | [3] 0.025 | [4] 0.029 | [5] -0.01 | [6] -0.043 | [7] -0.046 | [8] -0.022 | IRAK-1-4 Inhibitor I 0.021

RAB21 (UniProt Q9UL25)
inactive: erlotinib 0 | [1] -0.008 | [2] 0.015 | [3] 0.02 | [4] 0.02 | [5] -0.028 | [6] -0.034 | [7] 0.026 | [8] 0.012 | IRAK-1-4 Inhibitor I 0.045

RTN4IP1 (UniProt Q8WWV3)
Chain of UniProt Q8WWV3 (Q8WWV3 whole entry, looked up): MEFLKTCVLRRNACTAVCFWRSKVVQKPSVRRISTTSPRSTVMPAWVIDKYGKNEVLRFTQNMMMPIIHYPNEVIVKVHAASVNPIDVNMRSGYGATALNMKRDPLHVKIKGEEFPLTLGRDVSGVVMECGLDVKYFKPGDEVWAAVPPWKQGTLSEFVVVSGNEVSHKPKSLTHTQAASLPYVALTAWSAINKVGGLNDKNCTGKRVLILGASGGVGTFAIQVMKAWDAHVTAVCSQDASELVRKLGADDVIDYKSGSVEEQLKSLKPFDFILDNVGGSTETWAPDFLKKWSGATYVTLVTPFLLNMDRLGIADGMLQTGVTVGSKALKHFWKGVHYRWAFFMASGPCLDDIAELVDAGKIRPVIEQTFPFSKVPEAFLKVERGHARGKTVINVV
inactive: erlotinib -0.028 | [1] 0.031 | [2] -0.028 | [3] 0.065 | [4] -0.017 | [5] -0.003 | [6] 0.022 | [7] 0.033 | [8] -0.016 | IRAK-1-4 Inhibitor I 0.011

RNF40 (UniProt O75150)
inactive: erlotinib -0.008 | [1] -0.01 | [2] 0.007 | [3] -0.039 | [4] -0.016 | [5] 0.003 | [6] -0.04 | [7] 0.011 | [8] 0.024 | IRAK-1-4 Inhibitor I -0.008

RINT1 (UniProt Q6NUQ1)
Chain of UniProt Q6NUQ1 (Q6NUQ1 whole entry, looked up): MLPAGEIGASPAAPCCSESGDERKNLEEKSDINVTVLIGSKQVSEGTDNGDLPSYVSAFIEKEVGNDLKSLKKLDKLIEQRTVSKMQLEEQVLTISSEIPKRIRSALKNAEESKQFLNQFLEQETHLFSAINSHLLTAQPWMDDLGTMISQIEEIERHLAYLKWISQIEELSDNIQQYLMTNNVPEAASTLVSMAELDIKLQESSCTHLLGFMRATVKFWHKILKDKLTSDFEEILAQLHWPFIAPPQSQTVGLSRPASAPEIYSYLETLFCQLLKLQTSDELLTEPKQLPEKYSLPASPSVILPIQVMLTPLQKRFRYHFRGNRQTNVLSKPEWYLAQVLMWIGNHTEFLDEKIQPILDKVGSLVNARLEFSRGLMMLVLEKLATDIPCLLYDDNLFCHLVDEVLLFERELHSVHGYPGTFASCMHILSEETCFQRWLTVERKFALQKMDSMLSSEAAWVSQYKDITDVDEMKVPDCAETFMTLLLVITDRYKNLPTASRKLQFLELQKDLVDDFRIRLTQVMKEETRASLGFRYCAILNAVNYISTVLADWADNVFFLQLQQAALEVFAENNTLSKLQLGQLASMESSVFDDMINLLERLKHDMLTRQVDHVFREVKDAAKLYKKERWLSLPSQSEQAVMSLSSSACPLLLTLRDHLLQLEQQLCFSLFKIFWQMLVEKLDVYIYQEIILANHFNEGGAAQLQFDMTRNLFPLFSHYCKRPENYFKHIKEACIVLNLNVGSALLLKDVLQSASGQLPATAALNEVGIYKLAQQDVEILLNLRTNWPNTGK
inactive: erlotinib 0.056 | [1] 0.029 | [2] -0.01 | [3] 0.012 | [4] 0.03 | [5] -0.042 | [6] -0.048 | [7] -0.029 | [8] 0.067 | IRAK-1-4 Inhibitor I 0.074

RBM5 (UniProt P52756)
Chain of UniProt P52756 (P52756 whole entry, looked up): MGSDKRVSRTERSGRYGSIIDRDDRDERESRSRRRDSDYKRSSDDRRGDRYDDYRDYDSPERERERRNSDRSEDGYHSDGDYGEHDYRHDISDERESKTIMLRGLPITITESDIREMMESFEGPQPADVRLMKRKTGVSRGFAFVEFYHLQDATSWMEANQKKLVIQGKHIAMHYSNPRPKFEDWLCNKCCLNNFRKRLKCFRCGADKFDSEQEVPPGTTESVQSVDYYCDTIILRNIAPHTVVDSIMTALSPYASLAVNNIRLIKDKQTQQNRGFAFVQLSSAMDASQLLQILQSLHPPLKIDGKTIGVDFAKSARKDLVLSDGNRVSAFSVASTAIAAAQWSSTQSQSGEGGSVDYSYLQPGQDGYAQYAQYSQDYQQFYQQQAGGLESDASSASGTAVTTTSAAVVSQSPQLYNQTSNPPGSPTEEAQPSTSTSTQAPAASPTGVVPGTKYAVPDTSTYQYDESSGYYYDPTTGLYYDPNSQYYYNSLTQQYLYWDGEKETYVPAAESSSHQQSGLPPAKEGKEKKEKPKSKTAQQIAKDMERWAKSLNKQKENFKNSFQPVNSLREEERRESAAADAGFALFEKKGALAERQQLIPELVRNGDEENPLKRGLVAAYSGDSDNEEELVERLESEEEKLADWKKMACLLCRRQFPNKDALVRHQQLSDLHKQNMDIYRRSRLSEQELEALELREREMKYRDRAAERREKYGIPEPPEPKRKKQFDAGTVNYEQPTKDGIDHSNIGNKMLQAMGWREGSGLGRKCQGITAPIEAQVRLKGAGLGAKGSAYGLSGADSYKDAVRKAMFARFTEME
inactive: erlotinib 0.095 | [1] -0.042 | [2] 0.054 | [3] 0.006 | [4] -0.006 | [5] 0.015 | [6] -0.121 | [7] -0.021 | [8] -0.001 | IRAK-1-4 Inhibitor I -0.023

RETREG2 (UniProt Q8NC44)
Chain of UniProt Q8NC44 (Q8NC44 whole entry, looked up): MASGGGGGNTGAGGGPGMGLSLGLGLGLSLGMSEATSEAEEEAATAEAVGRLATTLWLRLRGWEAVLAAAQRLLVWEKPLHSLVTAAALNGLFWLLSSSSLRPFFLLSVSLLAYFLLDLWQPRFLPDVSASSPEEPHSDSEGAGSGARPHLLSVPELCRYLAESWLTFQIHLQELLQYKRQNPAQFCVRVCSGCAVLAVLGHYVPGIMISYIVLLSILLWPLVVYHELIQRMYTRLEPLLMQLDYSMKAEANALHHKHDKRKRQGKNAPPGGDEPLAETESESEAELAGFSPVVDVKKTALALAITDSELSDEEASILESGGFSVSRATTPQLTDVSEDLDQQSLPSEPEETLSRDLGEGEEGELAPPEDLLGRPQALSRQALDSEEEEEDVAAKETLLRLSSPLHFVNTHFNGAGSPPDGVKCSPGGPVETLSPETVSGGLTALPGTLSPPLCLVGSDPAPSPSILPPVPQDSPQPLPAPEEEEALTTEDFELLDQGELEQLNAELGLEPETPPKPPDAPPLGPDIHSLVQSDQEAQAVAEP
inactive: erlotinib -0.08 | [1] 0.036 | [2] -0.115 | [3] -0.055 | [4] 0.049 | [5] 0.035 | [6] -0.063 | [7] 0.022 | [8] 0.075 | IRAK-1-4 Inhibitor I 0.106

RPS29 (UniProt P62273)
inactive: erlotinib 0.088 | [1] 0.023 | [2] 0.018 | [3] -0.064 | [4] -0.026 | [5] 0.017 | [6] 0.051 | [7] 0.018 | [8] -0.037 | IRAK-1-4 Inhibitor I 0.046

RNPS1 (UniProt Q15287)
inactive: erlotinib -0.008 | [1] -0.105 | [2] 0.025 | [3] -0.151 | [4] -0.005 | [5] -0.006 | [6] 0.027 | [7] -0.016 | [8] -0.073 | IRAK-1-4 Inhibitor I 0.023

RFC2 (UniProt P35250)
inactive: erlotinib -0.004 | [1] 0.017 | [2] -0.059 | [3] -0.017 | [4] 0.018 | [5] 0.004 | [6] -0.013 | [7] -0.011 | [8] -0.031 | IRAK-1-4 Inhibitor I -0.013

RNF149 (UniProt Q8NC42)
Chain of UniProt Q8NC42 (Q8NC42 whole entry, looked up): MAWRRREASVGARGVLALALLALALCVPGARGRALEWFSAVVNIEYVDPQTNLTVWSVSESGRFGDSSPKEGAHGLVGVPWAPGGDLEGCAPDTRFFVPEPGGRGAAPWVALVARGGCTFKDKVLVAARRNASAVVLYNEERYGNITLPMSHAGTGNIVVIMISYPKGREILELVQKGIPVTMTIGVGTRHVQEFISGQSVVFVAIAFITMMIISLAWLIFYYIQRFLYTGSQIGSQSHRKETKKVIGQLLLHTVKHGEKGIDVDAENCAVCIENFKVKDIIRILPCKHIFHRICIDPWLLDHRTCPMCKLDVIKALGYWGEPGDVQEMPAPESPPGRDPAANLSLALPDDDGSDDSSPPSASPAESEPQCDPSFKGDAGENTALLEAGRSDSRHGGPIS
inactive: erlotinib -0.044 | [1] -0.03 | [2] 0.003 | [3] -0.046 | [4] 0.135 | [5] -0.021 | [6] -0.031 | IRAK-1-4 Inhibitor I 0.068

SBF1 isoform 4 (UniProt O95248)
inactive: erlotinib 0.033 | [1] -0.059 | [2] 0.042 | [3] -0.052 | [4] -0.005 | [5] -0.027 | [6] -0.029 | [7] 0.028 | [8] -0.026 | IRAK-1-4 Inhibitor I -0.002

RAB1B (UniProt Q9H0U4)
inactive: erlotinib -0.009 | [1] -0.005 | [2] 0.011 | [3] 0.019 | [4] -0.002 | [5] 0.005 | [6] -0.008 | [7] 0.014 | [8] 0.003 | IRAK-1-4 Inhibitor I 0.055

RAPGEF2, A0A2R8YGD3
inactive: erlotinib -0.009 | [1] 0.16 | [2] 0.038 | [3] 0.042 | [4] -0.083 | [5] -0.047 | [6] 0.053 | [7] 0.007 | [8] -0.085 | IRAK-1-4 Inhibitor I 0.007

RTTN (UniProt Q86VV8)
inactive: erlotinib -0.002 | [1] -0.196 | [2] -0.123 | [3] -0.103 | [4] 0.045 | [5] -0.043 | [6] -0.056 | [7] 0.14 | [8] 0.036 | IRAK-1-4 Inhibitor I 0.098

RMC1 (UniProt Q96DM3)
Chain of UniProt Q96DM3 (Q96DM3 whole entry, looked up): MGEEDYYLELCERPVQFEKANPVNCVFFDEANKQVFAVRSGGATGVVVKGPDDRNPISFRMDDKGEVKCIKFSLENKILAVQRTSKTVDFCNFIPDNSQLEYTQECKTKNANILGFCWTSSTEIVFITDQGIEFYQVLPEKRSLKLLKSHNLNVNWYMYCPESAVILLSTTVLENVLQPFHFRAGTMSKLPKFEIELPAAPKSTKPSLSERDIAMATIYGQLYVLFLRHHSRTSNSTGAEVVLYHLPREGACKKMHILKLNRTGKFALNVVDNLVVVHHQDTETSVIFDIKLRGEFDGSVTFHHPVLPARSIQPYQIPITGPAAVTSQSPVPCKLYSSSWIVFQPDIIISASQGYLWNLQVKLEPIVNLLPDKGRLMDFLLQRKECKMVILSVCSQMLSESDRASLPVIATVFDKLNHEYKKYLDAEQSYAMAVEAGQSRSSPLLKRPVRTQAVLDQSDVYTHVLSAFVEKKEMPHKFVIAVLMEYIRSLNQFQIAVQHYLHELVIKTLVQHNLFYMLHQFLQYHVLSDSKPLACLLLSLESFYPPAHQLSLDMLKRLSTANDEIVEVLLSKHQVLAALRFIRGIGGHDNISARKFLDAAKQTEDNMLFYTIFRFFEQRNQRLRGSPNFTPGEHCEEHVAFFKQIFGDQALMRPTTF
inactive: erlotinib 0.015 | [1] -0.056 | [2] 0.017 | [3] -0.06 | [4] 0.004 | [5] -0.008 | [6] -0.054 | [7] -0.001 | [8] 0.035 | IRAK-1-4 Inhibitor I 0.006

RBM23 isoform 2 (UniProt Q86U06)
inactive: erlotinib -0.056 | [1] 0.007 | [2] 0.012 | [3] -0.106 | [4] 0.148 | [5] -0.052 | [6] 0.001 | [7] -0.175 | [8] 0.091 | IRAK-1-4 Inhibitor I -0.004

SAMHD1 (UniProt Q9Y3Z3)
inactive: erlotinib 0.035 | [1] 0.036 | [2] 0.004 | [3] 0.015 | [4] 0.005 | [5] -0.021 | [6] -0.057 | [7] -0.065 | [8] 0.035 | IRAK-1-4 Inhibitor I 0.013

RNASEL (UniProt Q05823)
inactive: erlotinib 0.103 | [1] -0.025 | [2] -0.019 | [3] -0.01 | [4] 0.099 | [5] 0.009 | [6] -0.062 | [7] -0.031 | [8] 0.005 | IRAK-1-4 Inhibitor I 0.006

RABEPK (UniProt Q7Z6M1)
inactive: erlotinib -0.01 | [1] 0.014 | [2] 0.012 | [3] 0.004 | [4] 0.032 | [5] 0.007 | [6] -0.024 | [7] -0.03 | [8] -0.032 | IRAK-1-4 Inhibitor I 0.014

SAR1B (UniProt Q9Y6B6)
inactive: erlotinib -0.143 | [1] 0.011 | [2] 0.042 | [3] -0.046 | [4] -0.065 | [5] -0.045 | [6] 0.029 | [7] -0.126 | [8] 0.025 | IRAK-1-4 Inhibitor I 0.041

SASS6 (UniProt Q6UVJ0)
inactive: erlotinib 0.024 | [1] 0.016 | [2] 0.028 | [3] -0.019 | [4] -0.009 | [5] 0.015 | [6] -0.023 | [7] -0.012 | [8] 0 | IRAK-1-4 Inhibitor I -0.021
